According to PubChem BioAssay (NCATS):
Where “and” joins values, the source holds several entries; their conditions need not be identical. Identical values can stand only once. Records with an inconclusive call do not appear. Entries that show only a call come without a potency. Calls of active or inactive are those of the source. Unless noted, calls follow the shape of the dose curve; as a rule, active = well fitted curve in the direction sought with a large enough effect; inconclusive = small, poorly fitted or top-dose-only effect, or another doubt; inactive = no such curve, though single readings can be large; an effect the other way counts as inactive or inconclusive.

Key:
[1] = Validation of Assay for Modulators of Lamin A Splicing (AID 1459; active = well fitted curve in the direction sought with a large enough effect in the signal ratio; the % refers to the signal ratio;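 also: cells exposed to compound for two days before reading; ratio rise marks activators and ratio drop marks inhibitors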)
Summary of the method: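 S3 HeLa cells stably expressing a lamin A-EGFP splicing minigene and DsRed2 were seeded at 600 cells/well in Opti-MEM with 2% FBS, pin-dosed, and incubated 48 hrs at 37 °C, 5% CO2. Laser-scanning cytometry (488 nm) gave GFP/RFP total intensity ratio.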

[2] = qHTS Assay for Lipid Storage Modulators (AID 1519; calls by dose curve); conditions: Drosophila S3 cells, BODIPY lipid droplet/cell ratio, laser cytometry, cells loaded with oleic acid; for activity change, negative = inhibition: at 57.5 µM (top of the series)
Summary of the method: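 Cells seeded at 5,000 per well were treated with compounds over a concentration series and loaded with oleic acid (400 uM, as added). Lipid droplet fluorescence (488 nm excitation, 500-530 nm channel) was read by laser-scanning cytometry and normalized to 20 uM Triacsin C.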

[3] = target: DNA repair nuclease/redox regulator APEX1 (Homo sapiens) (UniProt P27695); experiment: qHTS Validation Assay for Inhibitors of the Human Apurinic/apyrimidinic Endonuclease 1 (APE1) (AID 1705; also: potency is read from the fitted curve at half-maximal effect;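 as to activity change, negative = inhibition: TAMRA fluorescence gain over two minutes as APE1 cuts a quenched THF abasic duplex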)
Summary of the method: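 Human APE1 was preincubated with compound for 15 min at room temperature, then 50 nM (final) THF-abasic double-stranded DNA substrate bearing 5'-TAMRA and 3'-BHQ-2 was added. Incision-driven fluorescence rise (ex 525/em 598 nm) was read kinetically.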

[4] = Counterscreen for APE1 Inhibitors: Fluorescent Dye Displacement Validation Assay (AID 1707); also: potency is read from the fitted curve at half-maximal effect
Summary of the method: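 Counterscreen flags promiscuous DNA binders: compounds displacing ThO from duplex DNA (abasic THF site, 50 nM) reduce 540 nm emission (480 nm excitation). ThO 250 nM final; Tris-HCl pH 7.5 with NaCl, MgCl2 and Tween-20.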

[5] = target: Endonuclease 4 (Escherichia coli (strain K12)) (UniProt P0A6C1); experiment: Counterscreen for APE1 Inhibitors: qHTS Validation Assay for Inhibitors of Endonuclease IV (AID 1708); also: potency is read from the fitted curve at half-maximal effect
Summary of the method: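 The reaction buffer contained 50 mM Tris-HCl pH 7.5, 50 mM NaCl, 2 mM MgCl2, 1 mM DTT and 0.01% Tween-20. Incision of a 50 nM fluorophore/quencher THF substrate by 2 nM enzyme was measured kinetically.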

[6] = qHTS for differential inhibitors of proliferation of Plasmodium falciparum line 7G8 (AID 1815);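 also: parasite growth measured after three days of incubation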; also: potency is read from the fitted curve at half-maximal effect
[7] = qHTS for differential inhibitors of proliferation of Plasmodium falciparum line GB4 (AID 1816); conditions: Potency: Plasmodium falciparum GB4 proliferation inhibition;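 also: parasite growth measured after 72 h incubation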; also: potency is read from the fitted curve at half-maximal effect
[8] = qHTS for differential inhibitors of proliferation of Plasmodium falciparum line 3D7 (AID 1876); also: potency is read from the fitted curve at half-maximal effect
[9] = qHTS for differential inhibitors of proliferation of Plasmodium falciparum line D10 (AID 1877);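 also: parasites grown with compound for 72 h before DNA staining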; also: potency is read from the fitted curve at half-maximal effect
[10] = qHTS for differential inhibitors of proliferation of Plasmodium falciparum line Dd2 (AID 1882); conditions: Potency: Plasmodium falciparum Dd2 proliferation inhibition; also: nearly all actives have a fitted effect of over 65% in size; also: potency is read from the fitted curve at half-maximal effect;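 as to activity change, negative = inhibition: compound exposure of 72 h on infected erythrocytes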
Summary of the method: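 RBC culture, 0.3% parasitemia / 2.5% Hct final; cpd added by pin tool in DMSO; 72 h, 37 C, 5% CO2; lysis buffer + SYBR Green I, o/n RT dark; FI 485/535; norm. to artemisinin 0.29 uM and DMSO.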

[11] = qHTS for differential inhibitors of proliferation of Plasmodium falciparum line W2 (AID 1883); conditions: Potency: Plasmodium falciparum W2 proliferation inhibition;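 also: parasites grown with compound for 72 h before lysis and staining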; also: potency is read from the fitted curve at half-maximal effect
[12] = qHTS for differential inhibitors of proliferation of Plasmodium falciparum line HB3 (AID 1886); conditions: Potency: Plasmodium falciparum HB3 proliferation inhibition;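 also: parasites grown with compound for 72 h before SYBR Green readout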; also: potency is read from the fitted curve at half-maximal effect
[13] = qHTS Assay for Modulators of Human Peripheral Myelin Protein 22 (PMP22) Expression/Activity (AID 1967; active = well fitted curve in the direction sought with a large enough effect in the signal ratio; the % refers to the signal ratio)
Summary of the method: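 MSC80 mouse Schwann cells stably carrying Pmp22 promoter–green click beetle luciferase plus EF-alpha–red luciferase control were dosed for 24h at 37 °C. Dual-colour luminescence was filter-overlap corrected; %Activity came from green/red ratio versus untreated cells.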

[14] = target: Ferritin light chain (Equus caballus) (UniProt P02791); experiment: qHTS Validation Assay for Identification of Novel General Anesthetics (AID 2323)
Summary of the method: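 Competitive displacement of profluorescent 1-aminoanthracene (1-AMA, 50% saturated solution in PBS) from 10 uM horse-spleen apoferritin. Compounds incubated 10 min at room temperature; fluorescence read at 380 nm excitation/535 nm emission, normalized to free 1-AMA and complex, fitted with four-parameter Hill equation.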

[15] = target: ATP-dependent DNA helicase Q1 (Homo sapiens) (UniProt P46063); experiment: qHTS Validation Assay for Inhibitors of RecQ-Like Dna Helicase 1 (RECQ1) (AID 2353); also: potency is read from the fitted curve at half-maximal effect
Summary of the method: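 RECQ1T1 50 nM; forked duplex (20 bp + 30-nt ss tails) 200 nM, ATP 2 mM final; pH 8.0, 2 mM MgCl2, 2.5 ug/ml poly(dI-dC); 15 min compound preincubation; discontinuous kinetic read over 2 h at RT.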

[16] = target: RecQ-like DNA helicase BLM (Homo sapiens) (UniProt P54132); experiment: qHTS Validation Assay for Inhibitors of Bloom's syndrome helicase (BLM) (AID 2364); also: potency is read from the fitted curve at half-maximal effect
Summary of the method: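 Forked 20-bp duplex substrate (200 nM, TAMRA/BHQ-2) plus 2 mM ATP added after 15 min compound preincubation with 50 nM enzyme, pH 8.0, poly(dI-dC) 2.5 ug/ml. Strand separation followed by fluorescence (525/598 nm) over 2 h, normalized to enzyme-free and DMSO controls.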

[17] = target: alpha-glucosidase (Oryza sativa, rice) (UniProt Q653V4); experiment: Counterscreen for Glucocerebrosidase Inhibitors: qHTS Assay for Rice alpha-Glucosidase at pH 5.0 (AID 997)
Summary of the method: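 Endpoint fluorogenic assay at pH 5.0: compounds (0.7 nM to 77 uM) titrated against 4 nM rice enzyme and 400 uM 4-MU-alpha-glucoside for 20 min at room temperature; NaOH/glycine stop, read ex 365/em 440 nm, Hill-fitted AC50.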

[18] = measured here: cell count channel max response
[19] = measured here: lipid channel max response

Chain of Ferritin light chain (Equus caballus) (P02791 2-175 limits assumed): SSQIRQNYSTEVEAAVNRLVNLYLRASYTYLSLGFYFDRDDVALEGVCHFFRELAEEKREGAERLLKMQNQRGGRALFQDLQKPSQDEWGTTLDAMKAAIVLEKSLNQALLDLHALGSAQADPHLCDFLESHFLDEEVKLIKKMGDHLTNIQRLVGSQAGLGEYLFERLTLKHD
Chain of RecQ-like DNA helicase BLM (Homo sapiens) (P54132 whole entry, looked up): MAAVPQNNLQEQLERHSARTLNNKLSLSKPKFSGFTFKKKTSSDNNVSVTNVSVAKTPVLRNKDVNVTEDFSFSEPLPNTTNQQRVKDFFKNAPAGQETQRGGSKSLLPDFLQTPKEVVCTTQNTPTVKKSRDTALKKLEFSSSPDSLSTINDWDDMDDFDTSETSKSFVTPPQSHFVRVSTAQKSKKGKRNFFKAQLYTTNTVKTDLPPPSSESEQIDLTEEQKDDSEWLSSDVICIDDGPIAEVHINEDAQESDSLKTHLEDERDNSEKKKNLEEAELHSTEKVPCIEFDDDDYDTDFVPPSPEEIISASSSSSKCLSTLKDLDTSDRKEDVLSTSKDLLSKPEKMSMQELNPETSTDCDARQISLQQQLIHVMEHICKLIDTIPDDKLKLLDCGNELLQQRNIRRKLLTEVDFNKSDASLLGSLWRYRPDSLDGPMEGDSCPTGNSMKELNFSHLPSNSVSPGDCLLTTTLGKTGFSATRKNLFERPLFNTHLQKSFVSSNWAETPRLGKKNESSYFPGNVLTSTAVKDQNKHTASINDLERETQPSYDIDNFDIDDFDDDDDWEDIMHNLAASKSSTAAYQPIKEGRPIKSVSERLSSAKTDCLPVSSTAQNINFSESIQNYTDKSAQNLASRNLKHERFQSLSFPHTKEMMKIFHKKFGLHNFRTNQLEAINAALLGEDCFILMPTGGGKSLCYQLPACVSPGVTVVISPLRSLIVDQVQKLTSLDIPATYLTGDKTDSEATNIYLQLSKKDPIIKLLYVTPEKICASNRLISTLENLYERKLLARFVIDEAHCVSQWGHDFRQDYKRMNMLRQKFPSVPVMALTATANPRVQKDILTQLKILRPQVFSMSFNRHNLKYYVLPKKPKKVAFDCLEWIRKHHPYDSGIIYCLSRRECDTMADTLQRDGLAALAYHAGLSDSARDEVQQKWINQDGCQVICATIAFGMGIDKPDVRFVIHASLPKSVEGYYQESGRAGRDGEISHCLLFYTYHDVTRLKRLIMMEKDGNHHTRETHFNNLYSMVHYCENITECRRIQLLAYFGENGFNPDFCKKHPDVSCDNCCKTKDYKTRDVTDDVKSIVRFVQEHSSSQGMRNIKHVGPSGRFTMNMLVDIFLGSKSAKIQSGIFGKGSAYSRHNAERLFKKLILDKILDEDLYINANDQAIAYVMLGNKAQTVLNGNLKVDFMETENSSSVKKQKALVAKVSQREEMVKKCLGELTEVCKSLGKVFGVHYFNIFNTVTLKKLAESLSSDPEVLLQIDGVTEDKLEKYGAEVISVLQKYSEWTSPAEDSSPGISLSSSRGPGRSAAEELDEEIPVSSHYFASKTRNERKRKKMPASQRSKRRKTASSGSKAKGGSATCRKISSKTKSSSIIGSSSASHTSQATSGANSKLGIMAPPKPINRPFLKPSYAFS
Chain of DNA repair nuclease/redox regulator APEX1 (Homo sapiens) (P27695 whole entry, looked up): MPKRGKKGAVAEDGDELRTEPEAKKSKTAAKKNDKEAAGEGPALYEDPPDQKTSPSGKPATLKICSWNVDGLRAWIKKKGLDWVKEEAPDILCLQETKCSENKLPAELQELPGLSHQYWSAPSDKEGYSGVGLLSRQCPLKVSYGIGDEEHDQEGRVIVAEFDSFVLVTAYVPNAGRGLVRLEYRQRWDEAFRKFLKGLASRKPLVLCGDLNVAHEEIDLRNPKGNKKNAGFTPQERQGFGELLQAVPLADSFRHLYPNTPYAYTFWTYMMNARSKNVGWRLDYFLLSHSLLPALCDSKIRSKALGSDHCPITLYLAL
Chain of ATP-dependent DNA helicase Q1 (Homo sapiens) (P46063 whole entry, looked up): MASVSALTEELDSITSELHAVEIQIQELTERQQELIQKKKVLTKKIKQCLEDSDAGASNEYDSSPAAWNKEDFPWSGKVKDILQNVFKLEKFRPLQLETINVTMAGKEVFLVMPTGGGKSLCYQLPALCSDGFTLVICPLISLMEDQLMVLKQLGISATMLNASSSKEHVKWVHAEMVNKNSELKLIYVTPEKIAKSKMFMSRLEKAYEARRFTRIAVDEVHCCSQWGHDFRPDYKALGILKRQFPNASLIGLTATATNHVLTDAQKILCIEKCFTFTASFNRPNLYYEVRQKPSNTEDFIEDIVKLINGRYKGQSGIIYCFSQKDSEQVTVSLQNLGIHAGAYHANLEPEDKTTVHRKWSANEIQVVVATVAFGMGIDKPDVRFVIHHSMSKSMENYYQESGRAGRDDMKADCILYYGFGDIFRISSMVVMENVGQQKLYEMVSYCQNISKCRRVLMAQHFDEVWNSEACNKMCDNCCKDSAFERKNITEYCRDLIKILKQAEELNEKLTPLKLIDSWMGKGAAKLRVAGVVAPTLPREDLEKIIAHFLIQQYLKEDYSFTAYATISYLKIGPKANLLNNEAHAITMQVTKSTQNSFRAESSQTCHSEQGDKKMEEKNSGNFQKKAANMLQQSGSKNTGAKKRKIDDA

SMILES	outcome [1]	activity change, negative = inhibition [2]	max response [2, 18]	max response [2, 19]	Potency [3]	Potency [4]	Potency [5]	Potency [6]	Potency [7]	Potency [8]	Potency [9]	Potency [10]	Potency [11]	Potency [12]	outcome [13]	Potency [14]	Potency [15]	Potency [16]	outcome [17]
O=C(O)CCC(=O)N1CCCC1C(=O)O (stereo unspecified)	inactive	-1.81% (inactive)	29.3%	27.9%	inactive	inactive	inactive	inactive	inactive	inactive	inactive	inactive	inactive	inactive	inactive	inactive	inactive		
C[C@@H](NCCc1ccc(O)cc1)[C@@H](O)c1ccc(O)cc1	inactive	1.71% (inactive)	-16.7%	-23.8%	inactive	inactive	inactive	inactive	inactive	inactive	inactive	inactive	inactive	inactive	inactive	inactive	inactive	inactive	
NC1C=CC=C(C(=O)O)C1 (stereo unspecified)	inactive	2.8% (inactive)	4.79%	-17.7%	inactive	inactive	inactive	inactive	inactive	inactive	inactive	inactive	inactive	inactive		inactive	inactive		
NC1(C(=O)O)CCc2cc(C(=O)O)ccc21 (stereo unspecified)	inactive	-2.76% (inactive)	-17.6%	-22%	inactive	inactive	inactive	inactive	inactive	inactive	inactive	inactive	inactive	inactive	inactive	inactive	inactive		
NC1CONC1=O (stereo unspecified)	inactive	9.95% (inactive) and 0.344% (inactive)	9.83% and -1.76%	24% and -1.09%	inactive	inactive	inactive	inactive	inactive	inactive	inactive	inactive	inactive	inactive	inactive	inactive	inactive		
O=C(O)[C@H]1NCCC[C@H]1C(=O)O	inactive	-1.57% (inactive)	-48.8%	-48.9%	inactive	inactive	inactive	inactive	inactive	inactive	inactive	inactive	inactive	inactive	inactive	inactive	inactive		
Nc1nc2[nH]c(=O)cnc2c(=O)[nH]1	inactive	0.27% (inactive)	60.5%	55.1%	inactive	inactive	inactive	inactive	inactive	inactive	inactive	inactive	inactive	inactive			inactive	inactive	inactive
Nc1ccc(-c2nc3ccc(-c4nc5ccc(N)cc5[nH]4)cc3[nH]2)cc1	inactive	-0.707% (inactive)	-29.1%	-26.6%	28.2 µM (active)	25.1 µM (active)	22.4 µM (active)	0.794 µM (active)	0.891 µM (active)	0.355 µM (active)	0.708 µM (active)	1 µM (active)	0.251 µM (active)	0.794 µM (active)		inactive	8.91 µM (active)	22.4 µM (active)	inactive
CC(N)=O	inactive	-0.907% (inactive)	-17.4%	-17.3%	inactive	inactive	inactive	inactive	inactive	inactive	inactive	inactive	inactive	inactive		inactive	inactive		inactive
NC(N)=[N+]1CCc2ccccc2C1	inactive	1.3% (inactive)	6.74%	-12.8%	inactive	inactive	inactive	inactive	inactive	inactive	inactive	inactive	inactive	inactive		inactive	inactive	inactive	inactive
C#CCn1c(=O)c2c(ncn2C)n(C)c1=O	inactive	2.4% (inactive)	-11.8%	-10.7%	inactive	inactive	inactive	inactive	inactive	inactive	inactive	inactive	inactive	inactive	inactive	inactive	inactive		inactive
NCCCCN=C(N)N	inactive	6.41% (inactive)	4.55%	23.5%	inactive	inactive	inactive	inactive	inactive	inactive	inactive	inactive	inactive	inactive		inactive	inactive		inactive
O=c1[nH]ccc2c(O)cccc12	inactive	1.52% (inactive)	-28%	-29.5%	inactive	inactive	inactive	inactive	inactive	inactive	inactive	inactive	inactive	inactive		inactive	inactive		inactive
